The values that follow come from paper PMC5540273 (PLoS ONE, 2017).

Some test systems named below: S6K1; SBK1; SGK2; SGK3; SGK; SIK2; SIK; SLK; SNRK; SRC; SRMS; SRPK1; SRPK2; SRPK3; STK16; STK33; STK35.
Settings in all cases: concentration: 1 μM, replicates: in singlicate; n = 1
Assay [1] concerns T1, RSK4(Kin.Dom.1-N-terminal).
T1 construct: gene RPS6KA6

Assay [2] deals with T2, RSK4(Kin.Dom.2-C-terminal).
T2 construct: gene RPS6KA6

Another assay has as its system T3, SNARK.
T3 construct: gene NUAK2

Molecules are shown by their SMILES.
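Note: KINOMEscan kinase panel screen.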

Consider `COC(=O)Nc1nc2ccc(Oc3ccc(NC(=O)Nc4cc(C(F)(F)F)ccc4F)cc3)cc2[nH]1.Cl` [GW654607], for which the “%Inh” value is reported as 0% in assay [1]; 16% in [2]; 21% in the assay on S6K1; 17% with SBK1; 8% with SGK2; 5% with SGK3. For the same molecule, the “%Inh” value was 0% in the assay with SGK; 0% in the assay with SIK2; 0% with SIK; 85% in the assay on SLK; 0% with SNARK; 0% in the assay with SNRK. The “%Inh” value in the assay on SRC worked out at 16%; with SRMS, 3%; in the assay on SRPK1, 61%; in the assay on SRPK2, 0%; in the assay on SRPK3 it was 13%; in the assay with STK16, 10%. Further, the “%Inh” value was 73% with STK33 and 0% with STK35.

For `Cl.N#CCc1ccc(Nc2nccc(Nc3ccc(Oc4ccccc4)cc3)n2)cc1` [GW639905], the “%Inh” value is 0% in [1]; 0% in assay [2]; 0% in the assay with S6K1; 13% with SBK1; 0% with SGK2; 90.1% with SGK3. The “%Inh” value with SGK turned out to be 0%; with SIK2, 0%; in the assay on SIK it was 0%; in the assay with SLK it was 0%; with SNARK it was 96.6%; in the assay with SNRK, 2%. Further, the “%Inh” value in the assay on SRC is given as 37%; with SRMS, 82%; in the assay on SRPK1, 18%; in the assay on SRPK2 it was 0%; in the assay with SRPK3 it was 0%; in the assay with STK16 it was 79%. Besides, the figures for the “%Inh” value with STK33 and in the assay on STK35 were 0% and 65%, respectively.

On to `CN(C)CCOc1ccc(-c2cc(-c3ccc(Cl)c(O)c3)c(-c3ccncc3)[nH]2)cc1.Cl.Cl` [SB-684387], for which the “%Inh” value worked out at 0% in assay [1]; 25% in assay [2]; 6% in the assay on S6K1; 12% in the assay with SBK1; 10% in the assay on SGK2; 20% in the assay on SGK3. For the same molecule, the “%Inh” value in the assay on SGK worked out at 24%; with SIK2, 27%; in the assay with SIK, 4%; in the assay on SLK, 98%; with SNARK it was 9%; with SNRK it was 9%. Besides, the “%Inh” value in the assay with SRC amounted to 92.2%; in the assay with SRMS it was 3%; with SRPK1 it was 0%; in the assay with SRPK2, 30%; in the assay with SRPK3 it was 0%; in the assay with STK16 it was 14%. Also, the “%Inh” value in the assay on STK33 and with STK35 was 0% in each case.

As to `Cc1ccc(O)cc1Nc1ccnc2ccc(C(C)(C)C)cc12` [GW856805], the “%Inh” value in assay [1] was 31%; in assay [2], 1%; in the assay with S6K1, 13%; with SBK1, 53%; with SGK2, 13%; with SGK3, 1%. For the same molecule, the “%Inh” value in the assay with SGK is recorded as 25%; in the assay with SIK2, 0%; in the assay with SIK, 42%; with SLK, 12%; in the assay with SNARK, 19%; in the assay on SNRK it was 34%. For the same molecule, the “%Inh” value in the assay with SRC is on record as 99.9%; in the assay on SRMS it was 19%; in the assay on SRPK1 it was 24%; with SRPK2, 8%; in the assay on SRPK3, 9%; with STK16, 43%. Also, the figures for the “%Inh” value in the assay with STK33 and in the assay with STK35 were 11% and 0%, respectively.

Regarding `CCn1cnc2c(NCc3ccccc3)ncnc21` [SKF-96418], the “%Inh” value in [1] turned out to be 9%; in [2], 0%; with S6K1, 17%; in the assay on SBK1, 0%; with SGK2 it was 2%; with SGK3 it was 3%. For the same molecule, the “%Inh” value worked out at 2% in the assay on SGK; 0% in the assay on SIK2; 0% with SIK; 0% with SLK; 0% in the assay on SNARK; 0% with SNRK. Further, the “%Inh” value in the assay on SRC is listed as 0%; in the assay with SRMS, 26%; in the assay with SRPK1, 0%; in the assay on SRPK2, 47%; with SRPK3 it was 18%; with STK16, 0%. The “%Inh” value in the assay on STK33 and in the assay on STK35 was 0% each time.

For `Cc1cccc(Nc2nc(N[C@H]3CCCC[C@H]3N)ncc2C(N)=O)c1.Cl` [GSK986310], the “%Inh” value stood at 12% in [1]; 30% in assay [2]; 16% in the assay on S6K1; 71% with SBK1; 4% in the assay with SGK2; 0% in the assay with SGK3. Also, the “%Inh” value in the assay with SGK is 0%; in the assay on SIK2 it was 26%; in the assay with SIK, 53%; in the assay with SLK, 72%; in the assay on SNARK, 39%; in the assay with SNRK, 11%. The “%Inh” value in the assay on SRC is 65%; with SRMS it was 0%; in the assay on SRPK1, 44%; in the assay with SRPK2 it was 0%; in the assay on SRPK3, 0%; with STK16, 24%. Besides, the “%Inh” value with STK33 turned out to be 55%; in the assay on STK35, 28%.

In the case of `Nc1ncc(-c2cn[nH]c2)c2scc(-c3ccc4c(c3)CCN4C(=O)Cc3ccccc3)c12` [GSK2593067], the “%Inh” value was 0% in [1]; 0% in assay [2]; 8% in the assay on S6K1; 0% in the assay with SBK1; 0% in the assay on SGK2; 0% in the assay with SGK3. The “%Inh” value in the assay with SGK was 0%; in the assay on SIK2, 0%; with SIK, 59%; with SLK it was 73%; in the assay with SNARK, 10%; with SNRK, 0%. Besides, the “%Inh” value turned out to be 69% with SRC; 59% in the assay on SRMS; 44% in the assay with SRPK1; 0% with SRPK2; 0% in the assay on SRPK3; 0% in the assay on STK16. In addition, the figures for the “%Inh” value with STK33 and in the assay with STK35 were 2% and 0%, respectively.

On to `COc1ccc(C2=C(Nc3cccc(O)c3)C(=O)NC2=O)cc1` [SB-390766], for which the “%Inh” value in assay [1] is given as 0%; in assay [2], 20%; in the assay with S6K1 it was 17%; in the assay with SBK1, 8%; with SGK2, 11%; with SGK3, 9%. In addition, the “%Inh” value turned out to be 0% in the assay with SGK; 0% with SIK2; 0% in the assay on SIK; 27% in the assay on SLK; 0% in the assay with SNARK; 0% in the assay on SNRK. For the same molecule, the “%Inh” value in the assay with SRC was 0%; in the assay on SRMS, 0%; in the assay on SRPK1, 49%; with SRPK2, 0%; in the assay on SRPK3 it was 0%; with STK16, 34%. In addition, the entries for the “%Inh” value with STK33 and in the assay on STK35 were 100% and 0%, respectively.
